# Compound activity (PubChem)
# JMJD2A Tudor = qHTS Assay for Inhibitors of JMJD2A-Tudor Domain. Lysine-specific demethylase 4A (Homo sapiens), O75164. AlphaScreen JMJD2A-Tudor / H3K4me3 peptide binding. Potency, µM (top dose mostly 114 µM), for the others: at the top dose activity change, negative = inhibition, most hits filed as inhibitors. 390,000 tested, 4.4% active. AID 504339, 2011; note: % is set by controls: 0 for no effect and ±100 for the full control effect; nearly all actives have a fitted effect of over 50% in size
# Target sequence (O75164 whole entry, looked up, the tested form may be a part): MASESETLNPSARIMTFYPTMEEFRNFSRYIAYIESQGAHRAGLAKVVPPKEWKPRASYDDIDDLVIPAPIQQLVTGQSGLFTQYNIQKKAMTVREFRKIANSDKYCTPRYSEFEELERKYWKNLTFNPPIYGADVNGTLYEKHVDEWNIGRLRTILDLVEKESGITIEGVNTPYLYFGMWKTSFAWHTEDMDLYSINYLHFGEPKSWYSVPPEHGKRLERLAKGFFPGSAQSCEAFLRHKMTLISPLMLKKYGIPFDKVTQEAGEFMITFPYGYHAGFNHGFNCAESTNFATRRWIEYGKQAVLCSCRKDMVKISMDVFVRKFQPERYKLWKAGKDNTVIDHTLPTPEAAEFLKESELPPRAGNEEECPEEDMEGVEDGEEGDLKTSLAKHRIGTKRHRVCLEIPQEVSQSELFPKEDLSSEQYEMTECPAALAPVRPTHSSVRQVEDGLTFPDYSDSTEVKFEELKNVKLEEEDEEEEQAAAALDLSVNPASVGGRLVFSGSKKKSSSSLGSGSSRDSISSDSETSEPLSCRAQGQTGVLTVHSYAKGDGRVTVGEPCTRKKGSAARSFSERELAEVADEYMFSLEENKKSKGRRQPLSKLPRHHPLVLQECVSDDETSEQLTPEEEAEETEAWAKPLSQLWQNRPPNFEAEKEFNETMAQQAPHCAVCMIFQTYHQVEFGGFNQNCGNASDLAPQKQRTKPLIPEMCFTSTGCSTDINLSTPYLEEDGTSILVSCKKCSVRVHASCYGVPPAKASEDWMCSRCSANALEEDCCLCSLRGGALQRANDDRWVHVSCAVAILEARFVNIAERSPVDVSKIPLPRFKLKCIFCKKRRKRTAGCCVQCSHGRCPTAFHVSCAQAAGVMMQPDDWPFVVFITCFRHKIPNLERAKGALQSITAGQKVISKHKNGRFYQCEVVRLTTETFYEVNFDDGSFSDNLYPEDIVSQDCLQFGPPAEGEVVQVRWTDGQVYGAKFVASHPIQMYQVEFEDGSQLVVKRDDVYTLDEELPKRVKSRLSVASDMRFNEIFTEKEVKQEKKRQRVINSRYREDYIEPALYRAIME
# G9a inh = qHTS Assay for Inhibitors of Histone Lysine Methyltransferase G9a | Histone-lysine N-methyltransferase EHMT2 (Homo sapiens), Q96KQ7 | G9a H3K9 monomethylation, AlphaScreen, 2 h | Potency, µM (top dose mostly 102 µM), inactives show at the highest dose activity, negative = inhibition, hits mostly inhibitors | 350,000 tested, 8.8% active | AID 504332, 2011; note: % is set by controls: 0 for no effect and ±100 for the full control effect; nearly all actives have a fitted effect of over 75% in size
#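 Signal arises when biotinylated H3K9 peptide, once monomethylated, bridges streptavidin donor and antibody-captured acceptor beads. Enzyme at 20 nM was preincubated 15 min with test compounds; peptide 500 nM and SAM 20 uM then reacted for 2 h.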
# HP1b chromo inh = HTS for Inhibitors of HP1-beta Chromodomain Interactions with Methylated Histone Tails | Chromobox protein homolog 1 (Homo sapiens), P83916 | 390,000 tested, 0.56% active | Potency, µM (highest dose often 114 µM), without a hit: at the highest dose activity change, negative = inhibition, most hits filed as inhibitors | AlphaScreen HP1-beta / biotin-H3K9me3 peptide binding; note: nearly all actives have a fitted effect of over 70% in size
#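 Compound inhibition of the preformed complex between 50 nM HP1-beta and 50 nM biotinylated H3K9me3 peptide was read by AlphaScreen. Buffer was PBS pH 7.4 with 0.01% Tween-20. Incubations ran 30 min at room temperature, with 10 ug/mL donor/acceptor beads.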
# L3MBTL1 block = qHTS Assay for the Inhibitors of L3MBTL1; Lethal(3)malignant brain tumor-like protein 1 (Homo sapiens), Q9Y468; AlphaScreen L3MBTL1–H3K9me1 peptide binding; Potency, µM (doses to about 57.1 µM), for the others: at the top dose activity, negative = inhibition, usual class: inhibitors; 230,000 tested, 0.66% active; AID 485360, 2010; note: % is set by controls: 0 for no effect and ±100 for the full control effect; nearly all actives have a fitted effect of over 60% in size
#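 First, the protein-peptide complex forms for 30 min at room temperature (L3MBTL1 50 nM, biotinylated H3K9me1 peptide 75 nM). Next, compounds are pin-transferred and incubated 30 min. Finally, AlphaScreen beads are added and read after 30 min.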
# BAZ2B block = qHTS Assay for Inhibitors of BAZ2B; AlphaScreen BAZ2B-H3K14Ac peptide displacement; Potency, µM (series often up to 114 µM), for inactives: at the top dose activity change, negative = inhibition, actives largely listed as inhibitors; 360,000 tested, 4.4% active; AID 504333, 2011; note: % is set by controls: 0 for no effect and ±100 for the full control effect; nearly all actives have a fitted effect of over 60% in size
#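 AlphaScreen luminescence quantifies BAZ2B engagement of H3K14Ac peptide; the protein and biotinylated peptide are both at 50 nM final, buffer PBS pH 7.4 with 0.01% Tween-20, all steps at room temperature.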
# Starred values were filed as active, the others as inactive; ? = inconclusive; . = no result shown; [ ] = another dose, or the depositor's remark. In the library only some 11% were active in any assay of this set; here they are far more common. Calls come from the whole dose curve; as a rule, active = well fitted inhibition curve with a large enough effect; inconclusive = small, poorly fitted or top-dose-only effect; inactive = no such curve, though single readings can be large or run the other way. Potency is the fitted concentration of half-maximal effect.
SMILES,JMJD2A Tudor,G9a inh,HP1b chromo inh,L3MBTL1 block,BAZ2B block
COCCNC(=O)CSc1nnc(-c2ccc(OC)c(OC)c2)c(-c2ccc(OC)c(OC)c2)n1,-11%,-7%[59 µM],-6%,.,-4%
O=C(Nc1ccc(C(=O)N2CCOCC2)cc1)c1ccccc1,-1%,.,62%,.,.
O=[N+]([O-])c1cccc(S(=O)(=O)c2ccc(NCCO)c([N+](=O)[O-])c2)c1,14µM*,-29%,?,-13%,-28%
COc1ccc(C(=O)Nc2ccccc2C(=O)NC(Cc2c[nH]c3ccccc23)C(=O)O)cc1 (stereo not given),-14%[11.4 µM],?,-19%,-12%,79µM*
Cc1ccc2nc(NCc3ccco3)c(C=NCc3ccco3)c(=O)n2c1,1%,3%[59 µM],31%,?,50µM*
CN(C)CCn1c2c(c(SCC(=O)Nc3cccc4ccccc34)nc1=O)CCC2,-14%,12%[0.501 µM],-5%,3%,-5%
O=C(Nc1cccc(C(=O)N2CCN(c3ccc(Cl)cc3)CC2)c1)c1nsc2ccccc12,-24%,-28%[59 µM],5%[57 µM],.,-4%
COCCN(Cc1nnc(-c2cccs2)o1)C(=O)CN1C(=O)NC2(CCCCC2)C1=O,-2%,.,27%[57 µM],8%,.
COc1ccc(N2CCN(c3ccc(NC(=O)NN)cc3)CC2)cc1,?,45µM*,-3%,-13%,-36%
Cc1cc(N2C(=O)c3ccccc3C2=O)n[nH]1,-3%,.,.,.,.
CC(/C=C/c1ccco1)=N\NC(=O)c1cc(Cl)ccc1O,-34%,40µM*,7%,.,-34%
CN1CCN(CCC(=O)N/N=C/c2cc3c(cc2[N+](=O)[O-])OCO3)CC1,4µM*,?,-1%,.,-30%
O=C(O)COc1ccccc1C(Nc1ccccn1)c1cc(Cl)c2cccnc2c1O (stereo not given),79µM*,7.9µM*,?,13%,40µM*
CCN(CC)c1ccc(/C=N\NC(=O)c2cccc3cc[nH]c23)cc1,-17%,18%[12.7 µM],15%,-6%,-10%
CN1C(=O)/C(=C\c2cccc(OCc3ccccc3)c2)SC1=S,-12%,-13%,-7%,.,?
Nc1cc(N)nc(SCc2cc([N+](=O)[O-])cc3c2OCOC3)n1,-2%[11.4 µM],71µM*,36%,-2%,1%
O=c1[nH]c(CN2CCc3ccccc32)nc2scc(-c3cccs3)c12,-28%,18µM*,5%,-43%,-14%
CN(Cc1ccccc1)c1nc(-c2cccc([N+](=O)[O-])c2)nc2ccccc12,32µM*,4%[59 µM],-8%,4%,-24%
COc1ccc(OCC(=O)N(C)Cc2ccccc2)cc1,-17%,21%,40%,-3%,3%
CCOc1ccccc1/C=N/Nc1ccccc1[N+](=O)[O-],?,?,-30%,?,?
COC(=O)[C@@H]1[C@H]2C[C@H]3c4[nH]c5ccccc5c4CCN3C[C@H]2CC[C@@H]1O,.,25%[59 µM],.,.,.
COc1ccc(C2=Nn3c(nnc3-c3cc(OC)ccc3OC)SC2)c(OC)c1,79µM*,.,.,.,.
CCc1ccc(NCc2cc3ccc(OC)cc3n(CC(=O)Nc3ccc(F)cc3F)c2=O)cc1,1%,?,35%,.,-26%
COC(=O)/C=C1/C(=O)N/C(=N\c2nc(C)cc(C)n2)N1c1ccc(OC)cc1,25µM*,?,29%,4%,?
O=C(CSc1nc2c(c(=O)[nH]1)CN(Cc1ccc3c(c1)OCO3)CC2)Nc1ccc(F)c(F)c1,-11%,-9%[59 µM],78%,.,-15%
Cc1cc(C)c(C#N)c(N2CCOCC2)n1,-31%,-6%[59 µM],13%,4%,1%
Nc1nc(NCc2ccc(Cl)cc2)c2[nH]cnc2n1,-27%,.,11%,.,.
